Reference: publication PMC4552634, “A New Set of Chemical Starting Points with Plasmodium falciparum Transmission-Blocking Potential for Antimalarial Drug Discovery” (PLoS ONE, 2015)
Where two headings read alike, the source gives them in different places. Out of some 13,000 compounds screened, about 3,200 (25%) showed an effect of 50% or more. Some of the results follow.

Test system: P. falciparum stage V gametocytes
Design: BacTiter-Glo ATP luminescence viability of purified stage V gametocytes in 384-well plates, per cent inhibition versus DMSO
Details: 48 h, 5 µM, inhibitor

SMILES | % Inhibition [%] | % Inhibition (% Inhibition) [%]
COc1ccc(N2CCN(CCCOc3ccc(NC(=O)c4cc(Cl)cc(Cl)c4)cc3)CC2)c(OC)c1 [TCMDC-138225] | -23.18 | 
Cc1ccc(O)cc1Nc1ccnc2cc(-c3csc(CN(C)CCN(C)C)n3)ccc12 [TCMDC-138458] | 49.52 | 
CC[C@H]1CN2CC[C@@H]1C[C@H]2[C@H](O)c1cc(N2CCC(O)(c3ccc(Cl)cc3)CC2)nc2ccc(OC)cc12 [TCMDC-141439] | 74.49 | 
Cc1c(Cc2ccccc2Br)cnc2nc(N)nc(N)c12 [TCMDC-137244] | -16.64 | 
Nc1nc2ccc(S(=O)(=O)Nc3ccc(C(=O)N[C@@H](CCC(=O)O)C(=O)O)c(F)c3)cc2c(=O)[nH]1 [TCMDC-137540] | 7.521 | 
CCNc1cc(C)nc(Nc2ccccc2)n1 [TCMDC-134006] | 18.88 | 
COc1cc(C=C(C2=NC(=O)CS2)c2nc3cccnc3n2C)ccc1O [TCMDC-135917] | -7.7 | 
CCOc1cc(C)ccc1C1CCN(CCCCNC(=O)c2cnc(-c3ccc(C(F)(F)F)cc3)[nH]2)CC1 [TCMDC-138581] | 5.476 | 
CC(C)Cc1csc(NC(=O)C=Cc2ccco2)c1C(=O)O [TCMDC-125660] | 6.698 | 
Cc1cccc2[nH]c(-c3cccc(-c4ccc(NC(=O)C(C)CN5CCOCC5)cc4)c3)nc12 (centres unmarked) [TCMDC-137138] | 85.59 | 
CN(C)CCCNCc1ccc(-c2ccc(C(F)(F)F)cc2)cc1 [TCMDC-140011] | 92.27 | 
COc1ccc2nccc([C@@H](O)CN3CCC(NCc4ccc5scnc5c4)CC3)c2c1 [TCMDC-141081] | 9.68 | 
COc1ccc(C(=O)N2CCC3(CC2)C(=O)N(CC(=O)NC2CCCCC2)CN3c2ccccc2)c(OC)c1 [TCMDC-125169] | -35.99 | 
O=C(Nc1cccc(Cl)c1Cl)Nc1ccnc2ccccc12 [TCMDC-139462] | 3.661 | 
COc1cc(Nc2nc(N)n(C(=O)c3ccc4c(c3)OCO4)n2)cc(OC)c1OC [TCMDC-136737] | -65.07 | 
CC(=O)Nc1ccc(C(=O)Nc2cccc(-c3ccc(-c4nc5cc(F)ccc5[nH]4)s3)c2)cn1 [TCMDC-136833] | -51.51 | 
C(=N\Nc1nccc2sc(-c3cccnc3)cc12)/c1cccnc1 [TCMDC-135297] | -1.822 | 
COc1ccc2nc3cc(Cl)ccc3c(NCCO)c2c1 [TCMDC-124272] | 0.5882 | 
Cc1[nH]c(C)c(-c2ccc(-c3ccc(OC(F)(F)F)cc3)nc2)c(=O)c1Br [TCMDC-136016] | 67.89 | 
CN(CCN)Cc1ccc(-c2ccc(-c3nc4cc(C(F)(F)F)ccc4[nH]3)s2)cc1.O=C(O)C(F)(F)F [TCMDC-132821] | 65.23 | 
O=C(CN1CCC(NCc2cnc(-c3ccc(Cl)cc3)[nH]2)CC1)N1CCc2ccccc21 [TCMDC-138589] | 28.41 | 
CC(C)(C)OC(=O)NCC(=O)N(Cc1ccccc1)Cc1ccccc1 [TCMDC-131954] | 1.715 | 

SMILES | % Inhibition [%] | % Inhibition (% Inhibition) [%]
CC(=O)C1(c2ccccc2)CCN(CCC2(c3ccc(Cl)c(Cl)c3)CN(C(=O)c3cccc(Cl)c3)CCO2)CC1 (centres unmarked) [TCMDC-135347] | -30.91 | 
OC(CNCc1ccccc1OCc1ccccc1)c1cc(Br)cs1 (centres unmarked) [TCMDC-140398] | 22.96 | 
COc1ccc(-c2nc(NC(=O)Cc3cccc(OC)c3)sc2C)cc1 [TCMDC-124331] | 95.1 | 
COc1cc(SC)c(Br)cc1-c1nc2ccncc2[nH]1 [TCMDC-138164] | -13.77 | 
O=C(/C=C/c1ccc(Cl)c(Cl)c1)N1CCC(CCCN2CCC(c3c[nH]c4ccccc34)CC2)CC1 [TCMDC-139795] | 25.74 | 
Cc1cc(NC2CCCC2)nc(Nc2ccc(F)cc2)n1 [TCMDC-133472] | 46.74 | 
CC(C)C1c2ccc(O)cc2CC2C(=O)N(C3CCCCC3)C(=O)N21 (centres unmarked) [TCMDC-138120] | 28.46 | 
CC1CCN(C(=O)C(Cc2c[nH]c3ccccc23)NS(=O)(=O)c2ccc(Cl)cc2)CC1 (stereo not drawn) [TCMDC-124494] | 54 | 
CCOc1ccc(S(=O)(=O)N(C)c2ccc(OCC(=O)Nc3nccs3)cc2)cc1 [TCMDC-123622] | 21.93 | 
CNC(=O)C1Cc2c([nH]c3ccc(Cl)cc23)C2(CCN(CCc3ccccc3)CC2)N1 (stereo not drawn) [TCMDC-141285] | -33.98 | 
CC(C)Nc1cc(C(=O)N[C@@H](Cc2ccccc2)[C@H](O)CNC(C)(C)c2cccc(C(F)(F)F)c2)cc(N2CCCCS2(=O)=O)c1 [TCMDC-135204] | 0.5792 | 
CC(C)c1ccc(CN2CCC(NC(=O)c3ccc(-c4cccc(Cl)c4)s3)CC2)cc1 [TCMDC-134347] | -17.88 | 
CN1CCN(c2ccc(Nc3ncc(C#N)c(Nc4ccccc4C(N)=O)n3)cc2)CC1 [TCMDC-134116] | -62.53 | 
Cc1cc(CNCCCCCNCc2ccc(Cl)cc2)ccc1O [TCMDC-140411] | 48.45 | 
CCCC(C)Nc1nc(C)cc(NCCC(=O)Nc2ccc(OC)cc2)n1 (centres unmarked) [TCMDC-134762] | 20.26 | 
CN1CCCN(c2ccnc3cc4c(cc23)N(C(=O)c2ccccc2Cl)CC4)CC1 [TCMDC-140239] | 27.46 | 
CC(Cc1ccc(C2=CCNCC2)cc1)NCC(O)c1cccc(C(F)(F)F)c1 (stereo not drawn) [TCMDC-131537] | 95.16 | 
O=C(/C=C/c1ccc(Cl)c(Cl)c1)NCCCCCN1CCC(c2c[nH]c3ccccc23)C(O)C1 (centres unmarked) [TCMDC-139656] |  | -35.83
CCOC(=O)N1CCN(CCCCCNc2cc(C)nc(/N=C(\N)Nc3ccc(Cl)cc3)n2)CC1 [TCMDC-138013] | 60.55 | 
CCNc1cc(-c2cccc(OC)c2)nc(Nc2ccc(F)cc2)n1 [TCMDC-134014] | -12.85 | 
CC(C)(CNCc1ccc(F)c(F)c1)c1nc(-c2ccc(Cl)c(O)c2)c(-c2ccnc(N)n2)[nH]1 [TCMDC-141163] | -6.922 | 
O=C(Nc1cc(F)cc(F)c1)N1CCOC(CCN2CCC3(CCc4ccccc43)CC2)(c2ccc(Cl)c(Cl)c2)C1 (stereo not drawn) [TCMDC-135331] | -8.718 | 

SMILES | % Inhibition [%] | % Inhibition (% Inhibition) [%]
CCCCc1ccc(Cc2cnc3nc(N)nc(N)c3c2C)cc1 [TCMDC-138045] | -16.41 | 
CCC(C)(C)NC(=O)C(c1cccc(OC)c1)N(C(=O)CNC(=O)c1cccs1)c1ccc2c(c1)OCCO2 (centres unmarked) [TCMDC-125637] | 1.141 | 
COc1ccc2[nH]c3ccccc3c(=O)c2c1 [TCMDC-123948] | 14.64 | 
COC(=O)c1ccc(NC(=O)c2ccc(CCN3CCC(c4nc(COCC(F)(F)F)c(-c5ccc(F)cc5)o4)CC3)cc2)cc1 [TCMDC-138133] | -17.07 | 
CCc1c(C)nc(-n2nc(C)cc2NC(=O)CCc2ccccc2)[nH]c1=O [TCMDC-124934] | -11.5 | 
CCCCN(Cc1cccc(C(F)(F)F)c1Cl)c1ccc(C(O)(C(F)(F)F)C(F)(F)F)cc1 [TCMDC-135213] | -4.716 | 
O=C(NC1CCCCC1)N(Cc1ccc(-c2ccc(CNC3CCCC3)cc2)cc1)C1CCN(Cc2ccccc2)CC1 [TCMDC-140639] | 105.2 | 
O=C(Nc1ccc(OC2CCN(Cc3ccc(F)cc3)C2)c(Cl)c1)c1ccoc1 (centres unmarked) [TCMDC-133755] | 23.17 | 
Cc1ccc(C2=NNC3(S2)C(=O)N(C)c2ccccc23)cc1 (centres unmarked) [TCMDC-123863] | 24.25 | 
CC(C)CCNc1nc(NCCc2ccccc2)c2cc(O)ccc2n1 [TCMDC-138405] | 95.11 | 
COCCCNC(=O)[C@H]1CNCCN1C(=O)c1ccccc1 [TCMDC-141239] | -7.699 | 
O=C(Nc1cccc(Cl)c1)OC1CCCN2CCCCC12 (stereo not drawn) [TCMDC-132073] | 14.89 | 
Cc1ccc(C)c(NC(=O)NCCNc2ccnc(Nc3ccc(F)cc3)n2)c1 [TCMDC-133638] | 7.929 | 
O=C(CCCCCCc1ccccc1)Nc1ccc2nc3c(c(NCc4ccccc4)c2c1)CCCC3 [TCMDC-139063] | 91.52 | 
Cc1cc2ncn(-c3nccc(NCc4ccc(F)cc4)n3)c2cc1C [TCMDC-135877] | 11.81 | 
COc1ccc(NC(=O)[C@H](CC(C)C)Nc2cc(C)nc(NCC3CCCCC3)n2)cc1 [TCMDC-134917] | -43.94 | 
O=C(CSc1nccn1Cc1ccco1)Nc1cc(C(F)(F)F)ccc1Cl [TCMDC-125134] | 10.58 | 
COc1cc2c(cc1S(=O)(=O)c1ccc(OCc3ccc(Cl)cc3)cc1)CCN(Cc1ccc(NC(C)=O)s1)CC2 [TCMDC-132326] | -7.841 | 
FC(F)(F)c1ccc2[nH]c(-c3ccc(-c4ccc(CNCCc5ccncc5)cc4)cc3)nc2c1.O=C(O)C(F)(F)F [TCMDC-132852] | -64.17 | 
CCn1c(C(C)C)cc2c3c(N)nc(N)nc3ccc21 [TCMDC-137856] | 56.38 | 
CCc1cc(COc2ccc(CNCCC(C)C)cc2I)c(OCc2ccccc2)c(COc2ccc(CNCCC(C)C)cc2I)c1 [TCMDC-137255] | 104.7 | 
